# The whole screen tested about 340,000 compounds, of which about 1,000 (0.29%) were called active. Rule as the data show it: inconclusive = inhibition above about 29% without an active follow-up result; inactive = below that. Not all results are given here. Measured potencies and affinities stand elsewhere.
# Target: Genome polyprotein (Dengue virus type 2 (strain 16681-PDK53)) (UniProt P29991)
# Test: Dengue-2 NS5 methyltransferase inhibitors, primary screen, biochemical, confirmation dose response (AID 588689)
# Conditions: Dengue-2 NS5 methyltransferase capping enzyme assay, at 25 µM, stronger effect = higher value
# [1] = measured here: pilot screen replicate inhibition
Compound,inhibition,inhibition [1] [%]
COc1cccc(C(=S)N2CCOCC2)c1OS(=O)(=O)c1ccc(Cl)cc1,1.61% (inactive),–
CC(C)Cc1ccc(C(C)NC(=O)Cc2ccc(S(=O)(=O)N3CCOCC3)s2)cc1 (configuration not stated),-1.45% (inactive),–
O=C(Nc1ccccc1[N+](=O)[O-])c1cccc(N2C(=O)CCC2=O)c1,-7.81% (inactive),–
O=C(O)c1cnc(-c2ccccc2)nc1C(F)(F)F,-8.19% (inactive),–
COC(=O)Nc1nc(-c2ccccc2)c(C(=O)c2ccccc2)s1,-4.12% (inactive),–
COc1cccc(-c2ccc3ncnc(NCc4cccc(C)c4)c3c2)c1,-0.8% (inactive),–
COc1ccc(CNC(=O)/C=C/c2cc3c(cc2Br)OCO3)cc1,-8.34% (inactive),–
COc1cc(C(=O)O)c2c(c1C)OC(=O)c1c(C)cc(O)c(C=O)c1O2,0.72% (inactive),–
COc1cc(/C=C2\OC(=O)c3c(OC)cccc32)ccc1O,-20.1% (inactive),–
O=C(O)C1C2CCC(O2)C1C(=O)Nc1ccc(Br)cc1F (configuration not stated),-6.36% (inactive),–
C=CCC[C@@H](Cc1ccc(F)cc1)C(=O)OC[C@@H](Cc1ccccc1)NC(=O)[C@@H](CC=C)CC(=O)N[C@@H](CO)Cc1ccccc1,-4.81% (inactive),–
CC(C)CSC1=NSC2=NC(=O)/C(=C\c3cccs3)C(=N)N12,24.3% (inactive),–
N=C1/C(=C/c2cccs2)C(=O)N=C2SN=C(SCc3ccccc3)N12,-11.6% (inactive),–
CCCCCCCCCCNC(=O)CCn1[nH]c(=O)c2ccccc2c1=O,-4.1% (inactive),–
Cc1cccc(C)c1OCCn1nnc2ccccc21,1.31% (inactive),-3.03
COc1cc(/C=C2/C(=O)N(c3ccc(C(=O)O)cc3)N=C2C)cc(OC)c1O,-28.1% (inactive),–
COc1cc(/C=C2\C(=O)N(CCC#N)N=C2C)ccc1OCC(=O)Nc1ccccc1,27.7% (inactive),–
COc1cc(/C=C2/C(=O)N(c3cccc(Br)c3)N=C2C)cc(OC)c1O,-25.2% (inactive),–
COc1ccc(/C=C2\N=C(C)N(c3ccc(C(=O)O)cc3)C2=O)cc1OC,-13.8% (inactive),–
Cc1ccccc1NC(=O)Cn1nnc(S(=O)(=O)c2ccc(C(C)(C)C)cc2)c1N,-3.62% (inactive),–
NC(=O)N/N=C/c1ccc(-c2cccc(C(F)(F)F)c2)o1,-7.73% (inactive),–
Fc1cccc(/C=C2\CCCC3=C2NC(=S)NC3c2cccc(F)c2)c1 (configuration not stated),3.88% (inactive),–
COC1=C(Nc2ccc(C)cc2)C(=O)c2ccccc2C1=O,1.28% (inactive),–
Cc1ccc(SC2=C(Sc3ccc(C)cc3)C(=O)c3ccccc3C2=O)cc1,22.2% (inactive),–

Compound,inhibition,inhibition [1] [%]
COc1ccc(CN2CC(C(=O)NCCN3CCOCC3)CC2=O)cc1 (configuration not stated),0.54% (inactive),–
O=C(CN1C(=O)COc2ccc(Cl)cc21)N1CCc2ccccc21,-2.43% (inactive),–
Cc1cc(C)n(-c2nc3ccccc3c(=O)n2OCC#N)n1,-1.94% (inactive),–
CC(=O)Oc1ccc(N(C(C)=O)S(=O)(=O)c2ccccc2)c2ccccc12,6.04% (inactive),–
CC(=O)Oc1ccc(N(C(C)=O)S(=O)(=O)c2ccc(C)cc2)c2ccccc12,-8.55% (inactive),–
O=C(NCCCn1ccnc1)c1ccc(Cl)s1,-4.6% (inactive),–
O=S(=O)(O)c1ccc(N=Nc2ccccc2)cc1,-9.54% (inactive),–
O=S(=O)(Nc1ccc(N=Nc2ccc(O)c3ccccc23)cc1)c1ccccc1,6.54% (inactive),–
O=C(C[n+]1ccc(C(=O)c2ccccc2)cc1)Nc1ccccc1OC(F)F,-15.9% (inactive),–
O=P(C(=S)Nc1ccccc1Cl)(c1ccccc1)c1ccccc1,-1.15% (inactive),–
O=C(Nc1ccccc1)c1ccccc1NS(=O)(=O)c1ccc(Cl)s1,10.3% (inactive),–
Cc1ccc(NC(=O)c2ccccc2NS(=O)(=O)c2ccc(Cl)s2)cc1,-0.66% (inactive),–
COC(=O)[C@]1(C)N[C@H](CN(C)S(=O)(=O)c2ccc(OC)cc2)[C@@H]2C(=O)N(C)C(=O)[C@@H]21,-4.63% (inactive),-0.915
Cc1ccc(S(=O)(=O)N2CCOCC2)cc1C(=O)NC1CCCC(C)C1C (configuration not stated),1.47% (inactive),–
CCCC1=C([O-])C2N=CC=CC2=[N+](c2ccccn2)C1=O (configuration not stated),-1.93% (inactive),–
COC(=O)C1OC2(OC1C(=O)OC)c1ccccc1-c1ccccc12 (configuration not stated),-6.04% (inactive),–
O=C1c2ccccc2C(O)N1c1ccc(Cl)cc1 (configuration not stated),-2.08% (inactive),–
CC(C)(Oc1ccc(Cl)cc1)C(=O)NC1CCSC1=O (configuration not stated),-4.81% (inactive),–
CCOC(=O)N1CCC(NC(=S)Nc2ccc3nc(N4CCN(CC)CC4)cc(C)c3c2)CC1,-6.96% (inactive),–
COc1ccc(-c2cc(C(=O)NCCN3CCOCC3)c3ccccc3n2)c(OC)c1,-2.05% (inactive),–
Cc1cccc(N(CC(=O)O)CC(=O)O)c1,0.96% (inactive),–
COc1cccc(C(=O)C(C#N)=C(SC)SC)c1,12.4% (inactive),–
CSC(=CC(=O)c1ccccc1)SC,-2.05% (inactive),–
Cc1c(C(=O)Nc2cccc([N+](=O)[O-])c2)sc2ncn(CC(=O)N3CCOCC3)c(=O)c12,-4.39% (inactive),–

Compound,inhibition,inhibition [1] [%]
Cc1nc2ccc(Br)cc2c(-c2ccccc2)c1C(=O)O,1.96% (inactive),–
Cc1cccc(Nc2nnc(SCC(=O)NC3CCCc4ccccc43)s2)c1C (configuration not stated),-1.45% (inactive),–
CC(=O)Nc1ccc(-c2sc(Nc3cccc4ccccc34)n[n+]2-c2ccccc2)cc1,-7.03% (inactive),–
CSc1ccc(-c2sc(Nc3ccccc3)n[n+]2-c2ccccc2)cc1,-11.6% (inactive),–
CCOC(=O)c1cnc2c(C)c(Cl)ccc2c1N1CCN(CC)CC1,-10.3% (inactive),–
Cc1[nH]c2ccccc2c1-c1nc2ccccc2[nH]1,-3.22% (inactive),–
Cc1[nH]c2ccccc2c1-c1nc2ccccc2[nH]c1=O,-8.14% (inactive),–
COc1ccc(S(=O)(=O)NC2CCCC2)cc1C(N)=O,-1.94% (inactive),–
O=c1cc(O)c2ccc(O)cc2o1,0% (inactive),–
[O-][n+]1c2ccccc2[n+]([O-])c2cc(O)ccc21,37.8% (inactive),–
COc1ccc(C(=O)OCCNC(=O)c2ccncc2)cc1OC,-5.77% (inactive),–
CCOC(=O)c1ccccc1NC(=O)c1n[nH]c(=O)c2ccccc12,0% (inactive),–
COc1cccc(N2CCN(C(=O)c3c(C)nn(-c4ccccc4)c3C)CC2)c1,-1.48% (inactive),–
COc1ccc(C(=O)NC2CCCc3c2cnn3-c2ccc(C)c(C)c2)c(OC)c1OC (configuration not stated),-2.67% (inactive),–
CC1=NN(c2ccccc2)C(=O)C1C(=S)SC1CC(=O)NC1=O (configuration not stated),26.3% (inactive),–
O=C1CC(Sc2ncccc2C(=O)O)C(=O)N1 (configuration not stated),6.1% (inactive),–
O=C(COC(=O)c1ccc(Br)o1)NC1CCCc2ccccc21 (configuration not stated),-3.71% (inactive),–
CC(C)NS(=O)(=O)c1ccc(OCC(=O)NCc2ccco2)cc1,-2.21% (inactive),–
O=c1c2c([N+](=O)[O-])cc([N+](=O)[O-])cc2nc2ccccn12,0% (inactive),–
Cc1ccc2nc(C)c(C(=O)N/N=C/c3ccccc3[N+](=O)[O-])cc2c1,-1.3% (inactive),–
O=[N+]([O-])c1cnc2ccccc2c1,3.89% (inactive),–
Cc1nc2ccc([N+](=O)[O-])cc2nc1C,-4.51% (inactive),–
COc1cc(Cl)cc(NC(=O)CCN2CCN(C)CC2)c1,-1.61% (inactive),–
O=C(NCCc1cccnc1)C1CCC(=O)N(CCc2cccc(F)c2)C1 (configuration not stated),-9.31% (inactive),–

Compound,inhibition,inhibition [1] [%]
Cc1ccccc1C(=O)Nc1c2c(nn1C(C)(C)C)CS(=O)(=O)C2,-5.2% (inactive),–
C=C1C(=O)O[C@H]2C[C@H]1[C@@H](OC(C)=O)C/C(C)=C/CC/C(C)=C\CC[C@]2(C)O,-22.5% (inactive),-2.46
CC(=O)C12CCCCC1CC1C3CC(C)C4(O)CC(=O)CCC4(C)C3CCC12C (configuration not stated),-1.3% (inactive),–
O=C(c1ccccc1NS(=O)(=O)c1ccccc1[N+](=O)[O-])N1CCOCC1,-3.61% (inactive),–
O=C(c1ccccc1NS(=O)(=O)c1ccccc1[N+](=O)[O-])N1CCCC1,5.25% (inactive),–
O=C1NN(c2ccccc2)C(=O)/C1=C\c1ccc(-c2cc([N+](=O)[O-])ccc2O)o1,-10.2% (inactive),–
O=C1NN(c2ccccc2)C(=O)/C1=C/c1ccc(Sc2ccc(Cl)cc2)o1,29.5% (inactive),–
O=Cc1ccc(-c2cccc(C(=O)O)c2)o1,0.72% (inactive),–
O=C1NN(c2ccccc2)C(=O)/C1=C/c1ccc(Sc2cccc3ccccc23)o1,-6.2% (inactive),–
CCc1cc(=O)oc2c3c(cc(OCC(=O)NCCCC(=O)O)c12)OC(C)(C)CC3,-5.29% (inactive),–
Cc1cc(C)n2nc(SCC(=O)N3CCCCC3C)nc2n1 (configuration not stated),3.69% (inactive),–
CCC1(C2=CCCCC2)C(=O)NC(=O)N=C1N (configuration not stated),1.17% (inactive),–
C[C@H](NC(=O)c1nc[nH]c1C(=O)NCCCCCN)C(=O)OCc1ccccc1,1.59% (inactive),–
O=C(COC(=O)c1ccc(-c2cnc3ccccc3n2)cc1)c1ccccc1,5.84% (inactive),–
COc1ccc(-n2nc3cc(N)c(Br)cc3n2)cc1,2.38% (inactive),–
Nc1cccc2nsnc12,12.4% (inactive),–
CCOC(=O)C1C(C(=O)Nc2cccc(C(F)(F)F)c2)C1C(=O)NC(C)C (configuration not stated),-1.46% (inactive),–
O=C(Nc1c[nH]c(=O)[nH]c1=O)c1cccc([N+](=O)[O-])c1,-9.65% (inactive),–
COC(=O)c1sc(-c2ccc(C(C)(C)C)cc2)cc1NC(=O)CSCC(=O)O,3.13% (inactive),–
COC(=O)c1sc(-c2ccc(Cl)cc2)cc1NC(=O)c1ccccc1C(=O)O,15.7% (inactive),–
COC(=O)c1sc(-c2ccccc2)cc1NC(=O)c1ccccc1,-1.45% (inactive),–
COC(=O)c1sc(-c2ccc(Cl)cc2)cc1NC(=O)/C=C/C(=O)O,16.1% (inactive),–
